The supplement of paper PMC11732987, “Enantioselective OTUD7B fragment discovery through chemoproteomics screening and high-throughput optimisation” (Communications Chemistry, 2025)

What was measured:
Assay in all cases: log2 ratio of Biotin-Ahx-Ub-VS probe labelling (compound/DMSO); higher = less target engagement, active = hit call of the paper (q ≤ 0.05, log2 ratio ≤ -1)
Conditions in all cases: treatment time: 3 h
[1] = compound: ClCC(=O)NC(C1CCCC1)c1cccs1
Procedure, shortened: (§1)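 DUBs in HEK293T lysate were labelled with Biotin-Ahx-Ub-VS (0.5 µM final, 1 h) after a 3 h treatment with compound at 50 or 200 µM or with DMSO, done in triplicate on 495 µg of lysate per sample. NeutrAvidin-enriched proteins were digested with LysC and trypsin and run by diaPASEF LC-MS/MS. Median-normalised label-free quantities gave average base-two log ratios of compound to DMSO by unpaired t-test, restricted to proteins with at least 2 unique peptides.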

[2] = compound: CCC1N(CCc2sccc12)C(=O)CCl
Procedure, shortened: as §1

[3] = compound: CN1c2ccccc2C(CS1(=O)=O)NC(=O)CCl
Procedure, shortened: as §1

[4] = compound: Cl.ClCC(=O)N1CCc2ncncc2C1
Procedure, shortened: as §1

[5] = compound: Cl.Cn1ncc2C(CCCc12)NC(=O)CCl
Procedure, shortened: as §1

[6] = compound: ClCC(=O)NC1CCOc2ccccc12
Procedure, shortened: as §1

[7] = compound: ClCC(=O)NC1CCCc2ccccc12
Procedure, shortened: (§2)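 Spectronaut label-free, global-median-normalised protein quantities underlie these values, which are average ratios of compound to vehicle from an unpaired t-test. They are reported as log2 and include only proteins identified by two or more unique peptides. Samples of HEK293T lysate (495 µg) were treated in triplicate with a compound concentration series or vehicle for 3 h, then labelled with Biotin-Ahx-Ub-VS at 0.5 µM final for 1 h before NeutrAvidin enrichment, LysC and trypsin digestion, and diaPASEF LC-MS/MS.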

[8] = compound: ClCC(=O)N[C@@H]1CCCc2ccccc12
Procedure, shortened: as §2

[9] = compound: ClCC(=O)N[C@H]1CCCc2ccccc12
Procedure, shortened: as §2

[10] = compound: CCC1N(CCc2cc(OC)c(Cl)cc12)C(=O)CCl
Procedure, shortened: as §1

[11] = compound: CCCC1N(CCc2cc(OC)c(OC)cc12)C(=O)CCl
Procedure, shortened: as §1

[12] = compound: CN(Cc1cccc(Br)c1)C(=O)CCl
Procedure, shortened: as §1

[13] = compound: CN(Cc1cccc(OCc2ccccc2C)c1)C(=O)CCl
Procedure, shortened: as §1

[14] = compound: CN(Cc1ccccc1)C(=O)CCl
Procedure, shortened: as §1

[15] = compound: COc1ccc(CN(C)C(=O)CCl)cc1
Procedure, shortened: as §1

[16] = compound: COc1cccc(CN(CCCc2ccccc2)C(=O)CCl)c1
Procedure, shortened: as §1

[17] = compound: ClCC(=O)N1CCc2cc(Cl)c(Cl)cc2C1
Procedure, shortened: as §1

[18] = compound: ClCC(=O)N1CCc2nc(ncc2C1)-c1ccccc1
Procedure, shortened: as §1

[19] = compound: ClCC(=O)N1CCc2nocc2C1
Procedure, shortened: as §1

[20] = compound: ClCC(=O)N1CCc2scc(Br)c2C1
Procedure, shortened: as §1

Measured: log2 ratio of Biotin-Ahx-Ub-VS probe labelling

USP15 (UniProt Q9Y4E8)
UniProt Q9Y4E8, sequence (Q9Y4E8 whole entry): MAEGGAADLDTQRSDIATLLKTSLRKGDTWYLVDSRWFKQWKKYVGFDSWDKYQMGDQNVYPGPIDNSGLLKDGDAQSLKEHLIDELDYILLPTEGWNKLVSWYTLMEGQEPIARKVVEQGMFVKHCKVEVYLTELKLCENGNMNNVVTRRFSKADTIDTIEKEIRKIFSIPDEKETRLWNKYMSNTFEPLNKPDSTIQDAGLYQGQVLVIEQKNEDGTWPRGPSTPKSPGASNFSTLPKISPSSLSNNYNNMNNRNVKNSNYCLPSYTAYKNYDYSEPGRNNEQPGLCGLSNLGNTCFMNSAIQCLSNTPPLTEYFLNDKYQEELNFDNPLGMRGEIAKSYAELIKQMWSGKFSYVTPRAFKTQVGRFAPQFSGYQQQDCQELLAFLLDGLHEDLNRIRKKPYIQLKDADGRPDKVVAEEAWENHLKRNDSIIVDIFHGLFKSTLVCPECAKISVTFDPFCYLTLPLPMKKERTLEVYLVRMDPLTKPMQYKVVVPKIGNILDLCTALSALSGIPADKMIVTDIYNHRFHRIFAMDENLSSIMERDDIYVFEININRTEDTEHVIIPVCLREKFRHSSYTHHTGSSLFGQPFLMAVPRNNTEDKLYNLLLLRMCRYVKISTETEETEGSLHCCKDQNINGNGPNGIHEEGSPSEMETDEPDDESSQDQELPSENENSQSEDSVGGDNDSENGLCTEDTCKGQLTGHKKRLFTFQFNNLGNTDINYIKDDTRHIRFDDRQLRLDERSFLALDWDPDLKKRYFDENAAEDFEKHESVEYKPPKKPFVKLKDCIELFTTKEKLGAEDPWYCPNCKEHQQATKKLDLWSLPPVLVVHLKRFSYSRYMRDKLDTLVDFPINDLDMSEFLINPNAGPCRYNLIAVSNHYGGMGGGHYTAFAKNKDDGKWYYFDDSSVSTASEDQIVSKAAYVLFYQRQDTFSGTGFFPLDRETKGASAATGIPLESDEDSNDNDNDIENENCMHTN
inactive: [1]; compound concentration: 200uM -0.0218

UniProt Q8TE49
UniProt Q8TE49, sequence (Q8TE49 whole entry): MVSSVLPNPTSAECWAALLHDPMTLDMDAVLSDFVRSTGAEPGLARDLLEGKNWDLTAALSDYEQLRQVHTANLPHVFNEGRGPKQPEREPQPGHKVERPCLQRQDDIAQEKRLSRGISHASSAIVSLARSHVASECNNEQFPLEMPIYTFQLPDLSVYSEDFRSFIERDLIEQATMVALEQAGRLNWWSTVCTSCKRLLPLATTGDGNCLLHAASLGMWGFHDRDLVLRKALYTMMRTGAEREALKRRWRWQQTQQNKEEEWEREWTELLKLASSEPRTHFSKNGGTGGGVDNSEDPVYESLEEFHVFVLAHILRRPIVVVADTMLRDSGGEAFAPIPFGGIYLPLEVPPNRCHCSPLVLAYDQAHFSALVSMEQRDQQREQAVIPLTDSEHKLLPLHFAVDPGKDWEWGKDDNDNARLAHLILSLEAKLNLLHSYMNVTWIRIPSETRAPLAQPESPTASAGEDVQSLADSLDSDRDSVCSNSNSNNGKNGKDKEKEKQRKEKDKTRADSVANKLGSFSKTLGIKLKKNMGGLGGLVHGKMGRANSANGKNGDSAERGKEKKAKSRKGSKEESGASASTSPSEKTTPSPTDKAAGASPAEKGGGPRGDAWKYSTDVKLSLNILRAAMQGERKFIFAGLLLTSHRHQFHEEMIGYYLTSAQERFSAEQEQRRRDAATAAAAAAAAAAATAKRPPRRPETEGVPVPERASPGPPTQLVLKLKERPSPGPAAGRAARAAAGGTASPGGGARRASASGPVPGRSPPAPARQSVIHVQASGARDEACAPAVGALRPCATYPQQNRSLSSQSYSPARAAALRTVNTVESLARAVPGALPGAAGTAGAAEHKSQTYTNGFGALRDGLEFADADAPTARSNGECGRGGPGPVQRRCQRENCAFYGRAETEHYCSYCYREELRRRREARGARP
inactive: [2]; compound concentration: 50uM -0.281 | [2]; compound concentration: 200uM -0.466 | [4]; compound concentration: 50uM -0.364 | [6]; compound concentration: 50uM -0.839 | [8]; compound concentration: 0.78uM -0.577 | [8]; compound concentration: 1.56uM -0.173 | [8]; compound concentration: 3.13uM -0.995 | [8]; compound concentration: 12.5uM -0.347 | [8]; compound concentration: 25uM -0.135 | [8]; compound concentration: 100uM -0.0704 | [9]; compound concentration: 0.78uM -1.04 | [9]; compound concentration: 12.5uM -0.835 | [10]; compound concentration: 50uM 0.126 | [11]; compound concentration: 50uM -0.481 | [11]; compound concentration: 200uM -1.23 | [12]; compound concentration: 50uM -0.52 | [12]; compound concentration: 200uM -0.96 | [13]; compound concentration: 50uM -0.844 | [13]; compound concentration: 200uM -1.04 | [14]; compound concentration: 50uM -0.139 | [14]; compound concentration: 200uM -0.82 | [15]; compound concentration: 50uM -0.245 | [15]; compound concentration: 200uM -0.895 | [16]; compound concentration: 50uM -0.508 | [16]; compound concentration: 200uM -0.562 | [17]; compound concentration: 50uM -0.0686 | [18]; compound concentration: 50uM -0.422 | [19]; compound concentration: 50uM -0.33 | [20]; compound concentration: 50uM -0.0558 | [1]; compound concentration: 50uM 0.0953 | [1]; compound concentration: 200uM -0.534
active: [3]; compound concentration: 50uM -1.25 | [3]; compound concentration: 200uM -2.71 | [4]; compound concentration: 200uM -1.55 | [5]; compound concentration: 50uM -2.22 | [5]; compound concentration: 200uM -2.78 | [6]; compound concentration: 200uM -1.23 | [7]; compound concentration: 0.78uM -1.71 | [7]; compound concentration: 1.56uM -1.79 | [7]; compound concentration: 3.13uM -1.77 | [7]; compound concentration: 6.25uM -1.34 | [7]; compound concentration: 12.5uM -1.27 | [7]; compound concentration: 25uM -2.03 | [7]; compound concentration: 50uM -2.39 | [7]; compound concentration: 100uM -2.75 | [7]; compound concentration: 200uM -3.99 | [8]; compound concentration: 6.25uM -1.72 | [8]; compound concentration: 50uM -1.33 | [8]; compound concentration: 200uM -1.69 | [9]; compound concentration: 1.56uM -1.6 | [9]; compound concentration: 3.13uM -1.78 | [9]; compound concentration: 6.25uM -1.41 | [9]; compound concentration: 25uM -2.19 | [9]; compound concentration: 50uM -2.93 | [9]; compound concentration: 100uM -3.39 | [9]; compound concentration: 200uM -3.55 | [10]; compound concentration: 200uM -1.15 | [17]; compound concentration: 200uM -1.89 | [18]; compound concentration: 200uM -1.52 | [19]; compound concentration: 200uM -2.04 | [20]; compound concentration: 200uM -1.81
